Data taken from the supplement of paper PMC10849652.
About 8,800 targets were measured; listed, in parts, are those with a hit and a random draw of the rest. About 0.5% of all pairs of compound and target were hits. Values without a mark were called inactive.

Tests used:
Assay in all cases: log2 fold change, soluble protein after heating vs DMSO (PISA); higher = thermal stabilisation; K562 lysate, 10 uM; active = over 0.2 and 3.5 SD of the protein, either way, in both replicates (recomputed)
alvocidib = compound: CN1CC[C@H](c2c(O)cc(O)c3c(=O)cc(-c4ccccc4Cl)oc23)[C@H](O)C1 [alvocidib]
Method in brief: (§1)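 A 30 min treatment with 10 μM compound was applied to crude K562 extract at 1 mg/mL protein in PBS pH 7.4 with 1 mM MgCl2. Heating for 3 min spanned 48°C-58°C, after which aliquots were pooled, adjusted to 0.5% NP-40 at 4°C and spun at 21,000xg for 90 min. TMTpro 16plex LC-MS/MS of the supernatant, with channel sums equalised, gave values recorded as log-two fold change in thermal stability against solvent controls, from duplicates.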

Tubastatin A = compound: CN1CCc2c(c3ccccc3n2Cc2ccc(C(=O)NO)cc2)C1 [Tubastatin A]
Method in brief: as §1

[1] = compound: CNC(=O)C1=CC=CC=C1NC2=NC(=NC=C2Cl)NC3=C(C=C(C=C3)N4CCOCC4)OC
Method in brief: as §1

defactinib = compound: CNC(=O)c1ccc(Nc2ncc(C(F)(F)F)c(NCc3nccnc3N(C)S(C)(=O)=O)n2)cc1 [defactinib]
Method in brief: as §1

[2] = compound: CNc1nc(-c2ccc3c(N)n[nH]c3c2)cc(N2C[C@@H](C(=O)NC3CCCCC3)CC[C@H]2C)n1
Method in brief: as §1

encorafenib = compound: COC(=O)N[C@@H](C)CNc1nccc(-c2cn(C(C)C)nc2-c2cc(Cl)cc(NS(C)(=O)=O)c2F)n1 [encorafenib]
Method in brief: as §1

[3] = compound: COC(=O)[C@H](CCSC)NC(=O)C1=C(C=C(C=C1)NC[C@H](CS)N)C2=CC=CC=C2
Method in brief: as §1

alisertib = compound: COc1cc(Nc2ncc3c(n2)-c2ccc(Cl)cc2C(c2c(F)cccc2OC)=NC3)ccc1C(=O)O [alisertib]
Method in brief: as §1

[4] = compound: COc1cc2nc(-c3cc(F)ccc3O)nc(N[C@@H]3CNC[C@H]3C(C)(C)O)c2cc1OC
Method in brief: as §1

gefitinib = compound: COc1cc2ncnc(Nc3ccc(F)c(Cl)c3)c2cc1OCCCN1CCOCC1 [gefitinib]
Method in brief: as §1

UniProt Q6NXT6, sequence (Q6NXT6 whole entry, looked up): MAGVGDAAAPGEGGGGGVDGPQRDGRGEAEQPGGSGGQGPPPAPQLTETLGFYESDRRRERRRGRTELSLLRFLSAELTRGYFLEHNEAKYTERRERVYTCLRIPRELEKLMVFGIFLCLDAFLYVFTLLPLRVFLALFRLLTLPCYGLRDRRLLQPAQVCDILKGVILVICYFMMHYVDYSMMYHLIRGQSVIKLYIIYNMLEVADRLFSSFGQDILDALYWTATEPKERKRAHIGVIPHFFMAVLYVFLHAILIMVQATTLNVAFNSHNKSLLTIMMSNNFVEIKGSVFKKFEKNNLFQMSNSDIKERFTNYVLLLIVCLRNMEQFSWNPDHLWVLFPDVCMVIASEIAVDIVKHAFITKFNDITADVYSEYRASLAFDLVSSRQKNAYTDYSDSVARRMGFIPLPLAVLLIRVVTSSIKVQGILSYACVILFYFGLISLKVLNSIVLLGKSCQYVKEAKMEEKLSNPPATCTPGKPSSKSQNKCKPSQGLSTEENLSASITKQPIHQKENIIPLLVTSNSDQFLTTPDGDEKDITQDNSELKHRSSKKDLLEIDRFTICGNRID
UniProt O95391, sequence (O95391 whole entry, looked up): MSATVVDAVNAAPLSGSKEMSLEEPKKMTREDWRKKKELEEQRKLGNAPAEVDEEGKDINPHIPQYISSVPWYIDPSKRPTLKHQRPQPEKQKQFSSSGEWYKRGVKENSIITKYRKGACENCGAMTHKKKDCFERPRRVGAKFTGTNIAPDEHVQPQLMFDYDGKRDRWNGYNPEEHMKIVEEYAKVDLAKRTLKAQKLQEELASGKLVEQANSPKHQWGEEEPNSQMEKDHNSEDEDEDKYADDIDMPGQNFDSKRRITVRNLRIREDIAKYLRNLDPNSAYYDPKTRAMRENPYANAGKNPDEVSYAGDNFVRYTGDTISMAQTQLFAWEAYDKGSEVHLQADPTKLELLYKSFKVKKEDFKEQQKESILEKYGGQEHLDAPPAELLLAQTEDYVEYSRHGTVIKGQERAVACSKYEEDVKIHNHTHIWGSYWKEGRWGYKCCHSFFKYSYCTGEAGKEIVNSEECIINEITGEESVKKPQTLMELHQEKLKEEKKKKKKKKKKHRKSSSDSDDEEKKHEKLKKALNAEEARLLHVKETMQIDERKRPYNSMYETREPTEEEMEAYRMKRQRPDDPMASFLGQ
UniProt Q9UJC5, sequence (Q9UJC5 whole entry, looked up): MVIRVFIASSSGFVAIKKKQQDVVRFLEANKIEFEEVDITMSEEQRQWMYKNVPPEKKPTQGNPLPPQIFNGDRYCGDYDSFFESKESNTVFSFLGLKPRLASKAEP
UniProt Q8N1F8, sequence (Q8N1F8 whole entry, looked up): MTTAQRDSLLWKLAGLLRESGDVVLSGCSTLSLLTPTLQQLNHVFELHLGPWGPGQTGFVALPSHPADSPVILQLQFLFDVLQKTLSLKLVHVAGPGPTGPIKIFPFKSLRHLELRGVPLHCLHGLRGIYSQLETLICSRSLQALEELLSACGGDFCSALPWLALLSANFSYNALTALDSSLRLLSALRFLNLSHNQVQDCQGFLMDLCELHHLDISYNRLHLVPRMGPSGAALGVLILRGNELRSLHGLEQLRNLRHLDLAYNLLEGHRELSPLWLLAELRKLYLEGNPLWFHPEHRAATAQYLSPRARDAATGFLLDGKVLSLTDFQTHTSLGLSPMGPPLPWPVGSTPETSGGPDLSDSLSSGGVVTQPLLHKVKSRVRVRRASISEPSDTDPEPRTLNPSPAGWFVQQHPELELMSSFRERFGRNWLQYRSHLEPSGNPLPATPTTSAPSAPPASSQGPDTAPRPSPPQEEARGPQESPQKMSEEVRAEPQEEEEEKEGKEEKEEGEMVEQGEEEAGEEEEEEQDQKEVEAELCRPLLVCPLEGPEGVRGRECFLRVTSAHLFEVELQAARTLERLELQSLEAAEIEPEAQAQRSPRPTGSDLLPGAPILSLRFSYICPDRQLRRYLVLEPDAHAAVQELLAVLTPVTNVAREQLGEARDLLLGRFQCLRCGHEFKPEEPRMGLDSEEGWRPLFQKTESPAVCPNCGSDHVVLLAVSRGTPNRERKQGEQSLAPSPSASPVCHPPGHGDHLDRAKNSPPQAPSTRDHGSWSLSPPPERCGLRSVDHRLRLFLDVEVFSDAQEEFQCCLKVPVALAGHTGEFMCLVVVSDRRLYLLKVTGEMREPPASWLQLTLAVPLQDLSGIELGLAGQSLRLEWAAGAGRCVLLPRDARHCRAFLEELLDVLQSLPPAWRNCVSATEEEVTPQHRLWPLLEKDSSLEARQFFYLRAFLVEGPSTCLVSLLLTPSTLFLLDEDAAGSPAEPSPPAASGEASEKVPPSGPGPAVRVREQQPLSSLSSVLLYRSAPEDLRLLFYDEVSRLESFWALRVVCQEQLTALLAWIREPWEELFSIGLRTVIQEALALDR
UniProt O95149, sequence (O95149 whole entry, looked up): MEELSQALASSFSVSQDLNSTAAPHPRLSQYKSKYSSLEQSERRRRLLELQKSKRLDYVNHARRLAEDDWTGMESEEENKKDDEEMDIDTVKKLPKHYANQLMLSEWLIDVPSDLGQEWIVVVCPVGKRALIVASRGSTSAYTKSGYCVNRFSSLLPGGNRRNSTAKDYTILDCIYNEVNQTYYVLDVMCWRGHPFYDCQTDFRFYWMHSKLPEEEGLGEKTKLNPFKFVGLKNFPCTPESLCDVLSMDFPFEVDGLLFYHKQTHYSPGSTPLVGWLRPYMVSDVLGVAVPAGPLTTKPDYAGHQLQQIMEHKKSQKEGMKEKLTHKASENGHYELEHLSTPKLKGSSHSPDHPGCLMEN
UniProt Q96EX1, sequence (Q96EX1 whole entry, looked up): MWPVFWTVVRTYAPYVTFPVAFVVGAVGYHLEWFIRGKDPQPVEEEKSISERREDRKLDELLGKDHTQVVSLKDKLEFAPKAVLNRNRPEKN
UniProt Q01130, sequence (Q01130 whole entry, looked up): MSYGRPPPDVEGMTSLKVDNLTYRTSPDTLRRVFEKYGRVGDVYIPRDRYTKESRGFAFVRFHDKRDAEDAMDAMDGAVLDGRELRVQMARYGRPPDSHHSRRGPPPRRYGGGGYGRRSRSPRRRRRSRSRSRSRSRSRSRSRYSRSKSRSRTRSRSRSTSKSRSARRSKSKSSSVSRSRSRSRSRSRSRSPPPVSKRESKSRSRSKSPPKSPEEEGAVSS
UniProt Q9P289, sequence (Q9P289 whole entry, looked up): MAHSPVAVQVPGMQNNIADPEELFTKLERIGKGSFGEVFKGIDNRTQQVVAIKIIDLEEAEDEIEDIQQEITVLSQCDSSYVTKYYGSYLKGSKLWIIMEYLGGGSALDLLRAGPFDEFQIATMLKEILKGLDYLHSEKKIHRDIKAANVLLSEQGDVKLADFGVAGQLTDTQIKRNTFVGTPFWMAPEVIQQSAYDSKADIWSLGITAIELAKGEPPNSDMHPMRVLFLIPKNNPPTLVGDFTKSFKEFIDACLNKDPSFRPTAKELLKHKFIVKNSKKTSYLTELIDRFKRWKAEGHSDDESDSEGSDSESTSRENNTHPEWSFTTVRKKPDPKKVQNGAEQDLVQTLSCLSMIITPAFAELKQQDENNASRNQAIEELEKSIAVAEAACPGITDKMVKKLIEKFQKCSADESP
UniProt Q96H78, sequence (Q96H78 whole entry, looked up): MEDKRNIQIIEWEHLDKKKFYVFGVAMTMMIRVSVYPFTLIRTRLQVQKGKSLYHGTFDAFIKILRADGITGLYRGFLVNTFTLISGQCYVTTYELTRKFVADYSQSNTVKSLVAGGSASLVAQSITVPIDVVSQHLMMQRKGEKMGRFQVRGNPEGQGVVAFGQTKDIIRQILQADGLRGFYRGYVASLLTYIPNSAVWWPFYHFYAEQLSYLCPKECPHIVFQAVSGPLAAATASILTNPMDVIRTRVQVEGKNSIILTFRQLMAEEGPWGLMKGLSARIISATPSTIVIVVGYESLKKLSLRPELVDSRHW
UniProt O95793, sequence (O95793 whole entry, looked up): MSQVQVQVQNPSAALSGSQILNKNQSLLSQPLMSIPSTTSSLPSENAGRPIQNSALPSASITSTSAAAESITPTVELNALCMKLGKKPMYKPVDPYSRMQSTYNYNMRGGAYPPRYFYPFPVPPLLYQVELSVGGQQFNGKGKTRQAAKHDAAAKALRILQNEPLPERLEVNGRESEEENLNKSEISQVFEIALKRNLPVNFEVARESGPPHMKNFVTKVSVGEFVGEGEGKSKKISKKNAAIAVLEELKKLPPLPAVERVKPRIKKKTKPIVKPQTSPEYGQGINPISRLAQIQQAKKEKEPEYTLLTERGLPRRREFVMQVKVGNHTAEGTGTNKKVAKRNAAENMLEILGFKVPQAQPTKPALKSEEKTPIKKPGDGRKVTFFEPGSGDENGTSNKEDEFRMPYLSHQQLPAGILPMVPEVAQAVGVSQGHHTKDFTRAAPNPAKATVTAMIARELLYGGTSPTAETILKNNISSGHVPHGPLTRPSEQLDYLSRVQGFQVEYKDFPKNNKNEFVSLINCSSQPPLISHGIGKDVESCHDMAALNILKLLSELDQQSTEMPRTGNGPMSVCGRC
UniProt Q99961, sequence (Q99961 whole entry, looked up): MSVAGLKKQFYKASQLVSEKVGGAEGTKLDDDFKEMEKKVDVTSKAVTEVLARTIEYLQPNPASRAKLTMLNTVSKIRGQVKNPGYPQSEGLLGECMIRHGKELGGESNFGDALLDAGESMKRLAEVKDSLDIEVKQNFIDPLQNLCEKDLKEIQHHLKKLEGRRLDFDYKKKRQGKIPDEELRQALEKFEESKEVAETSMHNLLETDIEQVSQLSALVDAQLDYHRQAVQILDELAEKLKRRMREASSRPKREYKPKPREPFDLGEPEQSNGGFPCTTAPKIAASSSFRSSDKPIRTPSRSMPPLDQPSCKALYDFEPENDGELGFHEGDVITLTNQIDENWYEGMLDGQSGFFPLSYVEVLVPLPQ
UniProt Q9Y3B4, sequence (Q9Y3B4 whole entry, looked up): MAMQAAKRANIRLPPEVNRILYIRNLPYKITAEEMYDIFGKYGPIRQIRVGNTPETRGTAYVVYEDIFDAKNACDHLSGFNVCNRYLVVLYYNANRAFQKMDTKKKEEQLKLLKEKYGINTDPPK
UniProt Q96KF7, sequence (Q96KF7 whole entry, looked up): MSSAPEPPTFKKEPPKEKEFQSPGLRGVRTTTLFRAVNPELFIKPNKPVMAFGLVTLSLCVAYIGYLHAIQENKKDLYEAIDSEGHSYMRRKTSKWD

| Target | log2 fold change (alvocidib) | log2 fold change (Tubastatin A) | log2 fold change [1] | log2 fold change (defactinib) | log2 fold change [2] | log2 fold change (encorafenib) | log2 fold change [3] | log2 fold change (alisertib) | log2 fold change [4] | log2 fold change (gefitinib) |
| --- | --- | --- | --- | --- | --- | --- | --- | --- | --- | --- |
| SRSF2 (UniProt Q01130) | -0.135 | 0.084 | -0.017 | -0.018 | -0.005 | 0.033 | -0.016 | -0.004 | 0.016 | 0.015 |
| SH3BGRL2 (UniProt Q9UJC5) | 0.067 | 0.031 | 0.05 | 0.039 | 0.061 | -0.066 | 0.027 | -0.013 | -0.001 | -0.001 |
| STAU1 (UniProt O95793) | 0.062 | -0.06 | 0.051 | 0.027 | -0.04 | 0.078 | -0.009 | 0.072 | -0.007 | 0.012 |
| SNCA (UniProt P37840) | -0.094 | 0.172 | 0.028 | -0.019 | 0.269 | -0.026 | 0.204 | -0.021 | 0.117 | 0.089 |
| TAPT1 (UniProt Q6NXT6) | -0.101 | 0.037 | -0.086 | 0.047 | 0.056 | 0.053 | -0.074 | -0.016 | -0.006 | 0.055 |
| SLC25A36 (UniProt Q96CQ1) | 0.024 | -0.047 | 0.048 | 0.068 | 0.029 | 0.041 | 0 | 0.04 | 0.049 | 0.025 |
| SLC40A1 (UniProt Q9NP59) | 0.002 | 0.145 | -0.05 | 0.087 | -0.029 | 0.013 | -0.072 | 0.018 | 0.039 | -0.01 |
| STK11IP (UniProt Q8N1F8) | 0.013 | -0.005 | -0.025 | 0.041 | -0.014 | 0.053 | 0.062 | -0.026 | 0.025 | 0.069 |
| SMIM12 (UniProt Q96EX1) | 0.22 | 0.007 | 0.065 | 0.025 | 0.07 | -0.067 | -0.018 | 0.018 | -0.044 | -0.033 |
| SPATA5L1 (UniProt Q9BVQ7) | 0.022 | -0.16 | 0.019 | 0.036 | 0.23 | 0 | -0.061 | 0.024 | -0.052 | -0.013 |
| SLU7 (UniProt O95391) | -0.086 | -0.042 | -0.065 | 0.016 | -0.006 | 0.071 | 0.021 | 0.002 | – | 0.026 |
| SLC25A44 (UniProt Q96H78) | -0.05 | 0.007 | -0.221 | 0.064 | 0.14 | 0.015 | -0.013 | – | 0.099 | – |
| SMC2 (UniProt O95347) | 0.039 | -0.087 | -0.004 | -0.003 | -0.022 | -0.005 | 0.047 | 0.005 | 0.003 | -0.003 |
| SYNE2 isoform 2 (UniProt Q8WXH0) | -0.415 | 0.143 | -0.117 | -0.139 | -0.003 | -0.036 | 0.004 | 0.037 | 0.034 | -0.059 |
| SOX5 (UniProt P35711) | 0.048 | -0.113 | -0.219 | 0.017 | 0.074 | 0.034 | -0.025 | – | -0.104 | – |
| SORBS3 (UniProt O60504) | 0 | -0.095 | 0.032 | -0.062 | 0.059 | 0.02 | -0.143 | – | 0.065 | – |

| Target | log2 fold change (alvocidib) | log2 fold change (Tubastatin A) | log2 fold change [1] | log2 fold change (defactinib) | log2 fold change [2] | log2 fold change (encorafenib) | log2 fold change [3] | log2 fold change (alisertib) | log2 fold change [4] | log2 fold change (gefitinib) |
| --- | --- | --- | --- | --- | --- | --- | --- | --- | --- | --- |
| SPIRE1 (UniProt Q08AE8) | -0.101 | 0.02 | 0.038 | -0.024 | 0.084 | -0.046 | -0.036 | 0.02 | 0.076 | 0.049 |
| STIM1 (UniProt Q13586) | 0.008 | -0.056 | -0.041 | -0.018 | 0.024 | 0.003 | -0.016 | 0.008 | -0.106 | -0.013 |
| SNAP23 isoform 2 (UniProt O00161) | -0.323 | -0.202 | 0.029 | -0.118 | – | -0.295 | 0.071 | -0.15 | -0.152 | 0.016 |
| SMIM8 (UniProt Q96KF7) | -0.01 | 0.034 | -0.041 | 0.034 | 0.066 | 0.028 | 0.078 | 0.062 | 0.014 | -0.015 |
| SH3BP2 isoform 4 (UniProt P78314) | -0.023 | 0.026 | 0.03 | -0.054 | 0.099 | – | – | – | 0.053 | – |
| STN1 (UniProt Q9H668) | -0.078 | -0.032 | 0.173 | 0.016 | – | 0.024 | -0.149 | -0.026 | -0.562 (active) | 0.053 |
| SLC35A3 isoform 2 (UniProt Q9Y2D2) | -0.406 | -0.079 | 0.016 | 0.069 | – | 0.067 | -0.019 | 0.069 | -0.019 | 0.198 |
| SYPL1 (UniProt Q16563) | -0.132 | 0.057 | -0.007 | -0.014 | 0.029 | 0.013 | -0.022 | 0.016 | 0.012 | -0.033 |
| SF3B6 (UniProt Q9Y3B4) | 0.05 | -0.037 | 0.016 | 0.017 | 0.071 | 0.014 | -0.003 | -0.011 | -0.027 | -0.172 |
| SND1 (UniProt Q7KZF4) | 0.009 | -0.121 | 0.015 | 0.019 | -0.019 | -0.019 | 0.195 | 0.026 | -0.004 | -0.017 |
| STK26 (UniProt Q9P289) | 0.027 | -0.041 | 0.003 | 0.008 | -0.06 | 0.001 | 0.009 | -0.004 | 0.022 | -0.016 |
| SNUPN (UniProt O95149) | 0.012 | 0.028 | -0.173 | -0.066 | – | 0.006 | 0.155 | -0.007 | -0.009 | 0.076 |
| SYK (UniProt P43405) | -0.142 | -0.015 | -0.009 | -0.105 | 0.115 | 0.01 | 0.154 | – | 0.11 | -0.004 |
| SH3GL1 (UniProt Q99961) | 0.017 | -0.109 | 0.01 | 0.03 | -0.003 | -0.02 | -0.042 | -0.011 | 0.009 | 0.002 |
| SFN (UniProt P31947) | 0.05 | 0.054 | -0.009 | 0.052 | -0.017 | -0.024 | 0.065 | 0.076 | 0.008 | -0.008 |
